Potency and outcome data for 12 compounds are collected here from PubChem BioAssay (NCATS).

The structures appear in SMILES notation. “And” between values parts separate entries of the source, which are not always exact repeats. Identical values can stand only once. Records with an inconclusive call do not appear. Entries that show only a call come without a potency. The source made the active and inactive calls. Calls come from the whole dose curve; as a rule, active = well fitted inhibition curve with a large enough effect; inconclusive = small, poorly fitted or top-dose-only effect; inactive = flat fitted curve, though single readings scatter.
Potency is the fitted concentration of half-maximal effect.

The nature of this assay: P-glycoprotein substrates identified in KB-8-5-11 adenocarcinoma cell line, qHTS therapeutic library screen (AID 1346987). Note: nearly all actives have a fitted effect of over 65% in size. Particulars: KB-8-5-11 (P-gp overexpressing) viability, CellTiter-Glo, 72 h; series mostly up to 44.5 µM. In outline:
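KB-8-5-11, a colchicine-selected P-gp-overexpressing KB-3-1 subline, was grown without colchicine for the assay. Cells were seeded at 500 cells/well, dosed in concentration-response and incubated 72 h at 37 degree C, 5% CO2. Viability was read by CellTiter-Glo luminescence.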
As to `COc1ccc(CN2CCN(C(=O)CCNC(=O)c3ccc(C(C)(C)C)cc3)CC2)cc1`, the Potency entry was “inactive”.
As for `O=C(c1ccccn1)N(Cc1cccs1)C1(C(=O)NC2CCCCC2)CCCCC1`, the Potency result was “inactive”.
On to `O=C1C(Cc2ccc(O)cc2)N2C(=O)CCN(C(=O)NCc3ccccc3)C2CN1Cc1cccc2ccccc12` (configuration not stated), for which the Potency result is “inactive”.
Same read-out and setting: in the case of `C=C1CCN([C@H](C)[C@](O)(Cn2cncn2)c2ccc(F)cc2F)CC1` it was “inactive”.
Still for that read-out and setting: to `C/C=C(\C)C(=O)OC1C(C)C2(O)C(C=C(CO)CC3(O)C(=O)C(C)=CC32)C2C(C)(C)C12OC(C)=O` (configuration not stated) belongs “inactive”; to `N#CC(CCCN1CCC(O)(c2ccc(Cl)cc2)CC1)(c1ccccc1)c1ccccc1`, 20.6 µM (active).
On to `CC1(C)S[C@@H]2[C@H](NC(=O)C(C(=O)Oc3ccc4c(c3)CCC4)c3ccccc3)C(=O)N2[C@H]1C(=O)O` (some centres not stated), for which the Potency result was “inactive”.
Take `C[C@H](CSC(=O)c1ccccc1)C(=O)N1C[C@@H](Sc2ccccc2)C[C@H]1C(=O)O`: the Potency result was “inactive”.
Take `C=C(C)C(=O)OC1CC2(C)OC(=CC2=O)C(=C)CC2OC(=O)C(=C)C12` (configuration not stated): the Potency is 10.1 µM (active).
With `C1=C/COCc2cc(ccc2OCCN2CCCC2)Nc2nccc(n2)-c2cccc(c2)COC/1`, the Potency was 4.61 µM (active) and 7.31 µM (active).
`O=C(Nc1ccc(Cl)cc1)Nc1cccc(-c2cccc(N3CCCC3)n2)c1`: the Potency is 20.6 µM (active).
Regarding `CC(=O)O[C@@H]1[C@H](O[C@@H]2O[C@@H](CO)[C@H](O)[C@H]2O)[C@@H](O[C@@H]2O[C@@H](C)[C@H](O[C@@H]3OC[C@@H](O)[C@H](O)[C@H]3O)[C@@H](O)[C@H]2O)[C@H](OC(=O)[C@]23CCC(C)(C)C[C@H]2C2=CCC4[C@@]5(C)CC[C@H](O[C@@H]6O[C@H](C(=O)O)[C@@H](O)[C@H](O)[C@H]6O[C@@H]6O[C@H](CO)[C@H](O)[C@H](O)[C@H]6O)[C@@](C)(C=O)C5CC[C@@]4(C)[C@]2(C)C[C@H]3O)O[C@@H]1C` (some centres not stated), the outcome was “inactive [at 9.29 µM]”.
